Laboratory results published in PubChem BioAssay (NCATS).
“And” between values parts separate entries of the source, which are not always exact repeats. Equal entries are not always repeated. Records with an inconclusive call do not appear. Where a call stands in place of a potency, no number is given. The source made the active and inactive calls. Unless noted, calls follow the shape of the dose curve; as a rule, active = well fitted curve in the direction sought with a large enough effect; inconclusive = small, poorly fitted or top-dose-only effect, or another doubt; inactive = no such curve, though single readings can be large; an effect the other way counts as inactive or inconclusive.

Assays:
[1] = target: T1, Hexokinase-4 (Homo sapiens) + Glucokinase regulatory protein (Homo sapiens) (UniProt P35557+Q14397); assay: qHTS assay for inhibitors of recombinant human GCK-GKRP interaction: Diaphorase-coupled assay (AID 743205)
T1 sequence (P35557 whole entry, looked up): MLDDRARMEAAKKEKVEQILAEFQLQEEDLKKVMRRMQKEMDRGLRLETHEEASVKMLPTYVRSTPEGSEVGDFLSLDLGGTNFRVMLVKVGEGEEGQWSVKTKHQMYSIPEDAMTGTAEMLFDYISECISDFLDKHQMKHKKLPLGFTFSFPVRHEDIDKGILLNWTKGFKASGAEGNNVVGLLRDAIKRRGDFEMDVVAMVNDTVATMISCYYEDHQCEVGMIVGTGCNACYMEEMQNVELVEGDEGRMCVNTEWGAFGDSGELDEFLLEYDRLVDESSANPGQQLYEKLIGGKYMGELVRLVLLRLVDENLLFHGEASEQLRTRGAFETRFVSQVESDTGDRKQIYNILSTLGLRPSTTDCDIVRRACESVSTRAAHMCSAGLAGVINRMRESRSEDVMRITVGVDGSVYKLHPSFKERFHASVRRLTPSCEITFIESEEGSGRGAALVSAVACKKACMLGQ
T1 sequence (Q14397 whole entry, looked up): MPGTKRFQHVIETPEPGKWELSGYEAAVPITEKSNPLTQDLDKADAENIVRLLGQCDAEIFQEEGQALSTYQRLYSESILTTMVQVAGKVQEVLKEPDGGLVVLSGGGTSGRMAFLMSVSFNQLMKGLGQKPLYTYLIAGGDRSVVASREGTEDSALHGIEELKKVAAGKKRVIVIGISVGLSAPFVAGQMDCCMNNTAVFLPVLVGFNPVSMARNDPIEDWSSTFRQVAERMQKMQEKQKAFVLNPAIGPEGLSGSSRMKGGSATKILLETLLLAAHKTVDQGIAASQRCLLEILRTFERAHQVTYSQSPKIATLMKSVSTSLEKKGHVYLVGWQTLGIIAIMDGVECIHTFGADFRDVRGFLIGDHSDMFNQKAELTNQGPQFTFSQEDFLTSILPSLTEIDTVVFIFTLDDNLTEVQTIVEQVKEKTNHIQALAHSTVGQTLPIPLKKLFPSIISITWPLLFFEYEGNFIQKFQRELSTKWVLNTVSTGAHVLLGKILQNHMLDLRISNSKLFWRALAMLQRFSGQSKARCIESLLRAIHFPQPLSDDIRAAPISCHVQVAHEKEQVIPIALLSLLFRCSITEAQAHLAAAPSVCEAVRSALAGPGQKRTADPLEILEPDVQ
Procedure, shortened: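 25 mM Hepes pH 7.6, 5 mM glucose, 0.4 mM ATP, 4 U/ml G6PDH; 10 nM each GST-GCK/FLAG-GKRP. Kinetic fluorescence read, 1/min × 30 min. Normalized: DMSO ± enzyme = max/min.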

[2] = target: T1, Hexokinase-4 (Homo sapiens) + Glucokinase regulatory protein (Homo sapiens); assay: qHTS assay for inhibitors of recombinant human GCK-GKRP interaction: ADP-Glo assay (AID 743206)
Procedure, shortened: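 Pin-transferred compounds meet a 15 nM GST-GCK/15 nM FLAG-GKRP/2 uM S6P mix (dispense concentrations). ATP is then added to 0.4 mM final with 5 mM glucose, and the reaction runs 60 min at room temperature. ADP is quantified luminescently.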

[3] = target: T1, Hexokinase-4 (Homo sapiens) + Glucokinase regulatory protein (Homo sapiens); assay: qHTS assay for inhibitors of recombinant human GCK-GKRP interaction: HTRF assay (AID 743207)
Procedure, shortened: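 5 nM GST-GCK + 5 nM FLAG-GKRP + 2 uM S6P, pH 7.1 buffer (25 mM Hepes, 2 mM MgCl2, 25 mM KCl, 1 mM DTT, Tween/BSA); pin-transferred cpd; anti-FLAG XL665/anti-GST K; 60 min RT; HTRF.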

[4] = qHTS Assay for Identifying Gametocytocidal Compounds (AID 743244); also: potency is read from the fitted curve at half-maximal effect;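 as to max response: actives lower the fluorescent signal which means gametocytes are killed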; details: P. falciparum 3D7 stage III-V gametocytes, alamarBlue, 72 h; max response: stronger effect = lower value
Procedure, shortened: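 Viability read-out was resazurin reduction (alamarBlue, 24 h) measured at Ex 525/Em 598 nm. Beforehand, late-stage (III-V) 3D7 P. falciparum gametocytes at 20,000 cells/well were incubated with compound 72 h at 37C under 5% CO2.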

[5] = qHTS profiling of the MIPE4 collection as inhibitors of Plasmodium falciparum (3D7) proliferation (AID 743344; call rule not given here); details: P. falciparum 3D7 in erythrocytes, SYBR Green DNA fluorescence, 72 h; at 28.5 µM (top of the series) unless noted
Procedure, shortened: (§1)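 Parasite DNA was quantified by SYBR Green I fluorescence (ex 485, em 535 nm) after overnight lysis in saponin/Triton buffer at room temperature. Cultures at 0.3% parasitemia and 2.5% hematocrit were first exposed to compound for 72 h at 37 C; signals were normalised to artemisinin (0.29 uM) and vehicle wells.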

[6] = qHTS assay for cell viability of HEK293 cells (AID 743288); details: ATP luminescence (CellTiter-Glo), 18 h; max response: stronger effect = lower value; also: nearly all actives have a fitted effect of over 50% in size; also: potency is read from the fitted curve at half-maximal effect
Procedure, shortened: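 Viable-cell counts were inferred from luciferase-based ATP content in HEK293 cells seeded at 2,000/well, pre-incubated ≥5 h, then dosed with DMSO-solubilised compounds for 18 h at 37 C.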

[7] = qHTS assay for cell viability of the p53RE-bla HCT-116 cell line (AID 743292); also: nearly all actives have a fitted effect of over 55% in size; also: potency is read from the fitted curve at half-maximal effect
Procedure, shortened: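 Intracellular ATP of p53RE-bla HCT-116 cells measured by luciferase luminescence following 16 h compound incubation at 37 C; DMSO-only wells served as vehicle controls.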

[8] = qHTS profiling for inhibitors of Plasmodium falciparum (3D7) proliferation (AID 743322; call rule not given here;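 also: infected erythrocytes exposed to compound for 72 h before lysis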); details: P. falciparum 3D7 proliferation; at 28.7 µM (top of the series) unless noted
Procedure, shortened: as §1

[9] = qHTS profiling for inhibitors of Plasmodium falciparum (DD2) proliferation (AID 743323; call rule not given here); details: lower = more inhibition; at 28.7 µM (top of the series) unless noted
Procedure, shortened: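 Parasite DNA quantified by SYBR Green fluorescence (ex 485, em 535 nm) after saponin/Triton lysis and overnight dark incubation. Cultures: 0.3% parasitemia, 2.5% hematocrit, 72 h, 37 C; data scaled between DMSO and 0.29 uM artemisinin.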

[10] = qHTS profiling for inhibitors of Plasmodium falciparum (HB3) proliferation (AID 743324); details: Plasmodium falciparum HB3 blood-stage proliferation; at 28.7 µM (top of the series) unless noted
Procedure, shortened: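 SYBR Green fluorescence (485 ex/535 em) of lysed cultures, incubated overnight at room temperature in the dark, quantifies parasite DNA. Infected erythrocytes at 0.3% parasitemia and 2.5% hematocrit were exposed 72 h; values normalized to DMSO and 0.29 uM artemisinin controls.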

Compound: COc1ccc2cc([C@H](C)C(=O)O)ccc2c1
- outcome [1]: inactive
- outcome [2]: inactive
- outcome [3]: inactive
- max response [4]: 18.3% (inactive) and 6.4% (inactive)
- parasite growth, % of DMSO control [5]: 106%

Compound: O=c1c(O)c(-c2ccc(O)cc2O)oc2cc(O)cc(O)c12
- outcome [1]: inactive
- outcome [2]: inactive
- max response [4]: 11.7% (inactive)
- max response [6]: -9.35% (inactive)
- Potency [7]: inactive
- parasite growth, % of DMSO control [5]: 80.8%

Compound: CN(C)CCCC1(c2ccc(F)cc2)OCc2cc(C#N)ccc21 (centres undefined)
- outcome [1]: inactive
- outcome [2]: inactive
- outcome [3]: inactive
- max response [4]: 7.27% (inactive)
- parasite growth, % of DMSO control [5]: 95.4%

Compound: Cc1cc(O)c2c(c1)C(=O)c1cc(O)cc(O)c1C2=O
- outcome [1]: inactive
- outcome [2]: inactive
- outcome [3]: inactive
- max response [4]: 14.5% (inactive)
- Potency [6]: 44.7 µM (active)
- Potency [7]: 31.6 µM (active)

Compound: O=C1c2c(O)cc(O)cc2OC(c2ccc(O)c(O)c2)C1O (centres undefined)
- outcome [1]: inactive
- outcome [2]: inactive
- outcome [3]: inactive
- max response [4]: -8.7% (inactive)
- parasite growth, % of DMSO control [5]: 75.5%

Compound: NCCCCNCCCN
- outcome [1]: inactive
- outcome [2]: inactive
- outcome [3]: inactive
- max response [4]: 11.2% (inactive)
- parasite growth, % of DMSO control [5]: 161%

Compound: COc1cc2nc(N3CCN(C(=O)C4CCCO4)CC3)nc(N)c2cc1OC (centres undefined)
- outcome [1]: inactive
- outcome [2]: inactive
- outcome [3]: inactive
- max response [4]: -8.17% (inactive) and 12.4% (inactive)
- parasite growth, % of DMSO control [5]: 30.8%

Compound: Cc1cccc(C#Cc2ccccc2)n1
- outcome [1]: inactive
- outcome [2]: inactive
- outcome [3]: inactive
- max response [4]: 7.87% (inactive)
- remaining parasite growth % (stronger effect = lower value) [8]: 106%
- activity, percent of control [9]: 85.7%
- remaining proliferation (% of control), lower = more inhibition [10]: 75.6%
- parasite growth, % of DMSO control [5]: 23.9%

Compound: CCOC(=O)C(C)Oc1cccc2c(=O)n(CC(=O)Nc3ccc4c(c3)OCCO4)ccc12 (centres undefined)
- outcome [1]: inactive
- outcome [2]: inactive
- outcome [3]: inactive
- max response [4]: 9.26% (inactive)
- remaining parasite growth % (stronger effect = lower value) [8]: 115%
- activity, percent of control [9]: 97.4%
- remaining proliferation (% of control), lower = more inhibition [10]: 104%
- parasite growth, % of DMSO control [5]: 72.1%

Compound: CC1(C)NC(=O)N(c2ccc([N+](=O)[O-])c(C(F)(F)F)c2)C1=O
- outcome [1]: inactive
- outcome [2]: inactive
- outcome [3]: inactive
- max response [4]: 12.7% (inactive) and -11.2% (inactive)
- max response [6]: -18.9% (inactive)
- Potency [7]: inactive
- parasite growth, % of DMSO control [5]: 83.6%

Compound: O=C1c2ccccc2-c2n[nH]c3cccc1c23
- outcome [1]: inactive
- outcome [2]: inactive
- outcome [3]: inactive
- max response [4]: -3.57% (inactive) and 13.7% (inactive)
- parasite growth, % of DMSO control [5]: 62.9%

Compound: O=c1cc(N2CCOCC2)oc2c(-c3ccccc3)cccc12
- outcome [1]: inactive
- outcome [2]: inactive
- outcome [3]: inactive
- max response [4]: 3.56% (inactive)
- remaining parasite growth % (stronger effect = lower value) [8]: 105%
- activity, percent of control [9]: 96.7%
- parasite growth, % of DMSO control [5]: 51.9%

Compound: NNc1nncc2ccccc12
- outcome [1]: inactive
- outcome [2]: inactive
- outcome [3]: inactive
- max response [4]: -0.582% (inactive) and 32.1% (inactive)
- parasite growth, % of DMSO control [5]: 85.6%

Compound: CC1(C)C(=O)N(CCN2CCC(C(=O)c3ccc(F)cc3)CC2)c2ccccc21
- outcome [1]: inactive
- outcome [2]: inactive
- outcome [3]: inactive
- max response [4]: 6.71% (inactive)
- parasite growth, % of DMSO control [5]: 49%

Compound: NC(=NCc1ccccc1)NC(=O)c1nc(Cl)c(N)nc1N
- outcome [1]: inactive
- outcome [2]: inactive
- outcome [3]: inactive
- Potency [4]: 23.5 µM (active)
- remaining parasite growth % (stronger effect = lower value) [8]: -0.258% [at 18.4 µM]
- activity, percent of control [9]: 10.1% [at 18.4 µM]
- parasite growth, % of DMSO control [5]: 103%

Compound: CC(=O)O[C@H]1C(=O)[C@@]2(C)C([C@H](OC(=O)c3ccccc3)[C@]3(O)C[C@H](OC(=O)[C@H](O)[C@@H](NC(=O)c4ccccc4)c4ccccc4)C(C)=C1C3(C)C)[C@]1(OC(C)=O)CO[C@@H]1C[C@@H]2O (some centres undefined)
- outcome [1]: inactive
- outcome [2]: inactive
- outcome [3]: inactive
- parasite growth, % of DMSO control [5]: 5.85%

Compound: CNC[C@H](O)c1ccc(O)c(O)c1
- outcome [1]: inactive
- outcome [2]: inactive
- outcome [3]: inactive
- max response [4]: -9.4% (inactive) and 18.5% (inactive)
- max response [6]: -7.6% (inactive)
- Potency [7]: inactive
- parasite growth, % of DMSO control [5]: 61.3% [at 57.5 µM]

Compound: Oc1ccc(-c2nc(-c3ccc(F)cc3)c(-c3ccncc3)[nH]2)cc1
- outcome [1]: inactive
- outcome [2]: inactive
- outcome [3]: inactive
- max response [4]: 19.1% (inactive)
- parasite growth, % of DMSO control [5]: 37%

Compound: Cc1c(OCC(F)(F)F)ccnc1CS(=O)c1nc2ccccc2[nH]1 (centres undefined)
- outcome [1]: inactive
- outcome [2]: inactive
- outcome [3]: inactive

Compound: Nc1nc(OCc2ccccc2)c2[nH]cnc2n1
- outcome [1]: inactive
- outcome [2]: inactive
- outcome [3]: inactive
- max response [4]: 13.4% (inactive)

Compound: CC(=O)N1CCN(c2ccc(OC[C@H]3CO[C@](Cn4ccnc4)(c4ccc(Cl)cc4Cl)O3)cc2)CC1
- outcome [1]: inactive
- outcome [2]: inactive
- outcome [3]: inactive
- Potency [7]: inactive
- parasite growth, % of DMSO control [5]: 10.3%

Compound: CC(C)c1ccc2c(c1)c(SC(C)(C)C)c(CC(C)(C)C(=O)O)n2Cc1ccc(Cl)cc1
- outcome [1]: inactive
- outcome [2]: inactive
- outcome [3]: inactive
- max response [4]: 14.3% (inactive) and 21.6% (inactive)
- remaining parasite growth % (stronger effect = lower value) [8]: 39.7%
- activity, percent of control [9]: 27.3%
- remaining proliferation (% of control), lower = more inhibition [10]: 22.8%
- parasite growth, % of DMSO control [5]: 21.7%

Compound: O=C(c1ccccc1)c1ccc2n1CCC2C(=O)O (centres undefined)
- outcome [1]: inactive
- outcome [2]: inactive
- outcome [3]: inactive
- max response [4]: 44.1% (inactive) and 46.1% (inactive)
- parasite growth, % of DMSO control [5]: 67.8%

Compound: O=Nc1c(-c2c(O)[nH]c3cc(Br)ccc23)[nH]c2ccccc12
- outcome [1]: inactive
- outcome [2]: inactive
- outcome [3]: inactive
- parasite growth, % of DMSO control [5]: 2.9%
